# Measured values taken from PubChem BioAssay (NCI).
# “And” between values parts separate entries of the source, which are not always exact repeats. Equal entries are not always repeated. Compounds without any hit were thinned out: in the full panel of roughly 83,000, 20% have a hit.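 Activity criterion: percent growth below 10, measured after cells in 96-well plates were exposed to a single compound concentration for 48 hours.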 The source made the active and inactive calls.
# Tested on: HL-60(TB) leukemia
# Experiment: NCI-60 one-dose screen, 48 h (100 = growth as untreated, 0 = no growth, -100 = all killed)
# Details: 10 µM unless noted
row,SMILES,growth
1,FC(F)(F)c1cc(CNc2ncc(Br)c(Cl)n2)cc(C(F)(F)F)c1,101% (inactive)
2,O=C(/C(=C\c1ccc([N+](=O)[O-])cc1)S(=O)Cc1ccc(Cl)cc1)c1ccc(Cl)cc1 (stereo not given),59.4% (inactive)
3,CC(=O)N1N=C(c2ccc(Nc3nc(Nc4ccccc4)nc(Nc4ccccc4)n3)cc2)CC1c1cccc([N+](=O)[O-])c1 (stereo not given),94.8% (inactive)
4,CCCCOC(=O)OCc1cc(=O)c(O)co1,95.2% (inactive)
5,C=CCN(/C=C/CN(CC=C)CC=C)CC=C,102% (inactive)
6,Nc1ncnc2c1C(c1ccccc1)c1ccc3ccccc3c1O2 (stereo not given),82.4% (inactive)
7,Nc1cccc(Nc2cc(S(=O)(=O)O)c(N)c3c2C(=O)c2ccccc2C3=O)c1,105% (inactive)
8,CC(=O)c1cc2c(N)c(C(=O)Nc3ccccc3)sc2nc1C,55.6% (inactive)
9,CSc1nc2sc3cc(Cl)ccc3n2c(=N)c1C#N,121% (inactive)
10,CCOc1ccc2[nH]c(=S)sc2c1,78.9% (inactive)
11,CN1CCc2c(Sc3ccc(C(=O)NO)cc3)c3ccccc3n2C1,60.3% (inactive)
12,COc1cc(Cn2c(-c3nonc3N)nc3ccccc32)ccc1C,-3.72% (active)
13,COc1cc(-c2nc3ccccc3[nH]2)ccc1OCc1nnc(-c2ccc(CC(C)C)cc2)o1,98.5% (inactive)
14,COc1cc(OC)c2sc(-c3ccc(-n4cncc4-c4ccc(OC)c(OC)c4)cc3)nc2c1,58.5% (inactive)
15,COc1ccc(C(CC(=O)c2ccc3c(c2)OCO3)C(=O)O)cc1OC (stereo not given),101% (inactive) and 99.7% (inactive)
16,O=C(N/N=C/c1ccccc1)C(Oc1ccccc1)c1ccccc1 (stereo not given),109% (inactive)
17,NC1(c2ccc(-c3nc4ccn5c(=O)[nH]nc5c4cc3-c3ccccc3)cc2)CCC1,50.1% (inactive)
18,COc1ccccc1NC(=O)N/C(N)=N/c1nc2ccccc2s1,-27.1% (active)

row,SMILES,growth
1,CCOC(=O)c1cc(-c2cccnc2)nc2c(Cl)cc(Cl)cc12,108% (inactive)
2,CCNC1(NC#N)CCCCC1,96.8% (inactive)
3,Cc1ccc(NC2=CC(=O)C(=O)c3ccccc32)c(C)c1,38% (inactive)
4,CC(C)C/C=C/C=C/C(=O)N[C@@H](CC(N)=O)C(=O)N[C@@H]1C(=O)N[C@H](c2ccc(O)cc2)C(=O)N[C@H](CCCN)C(=O)N[C@H]([C@@H](C)O)C(=O)N[C@H](c2ccc(O)cc2)C(=O)N[C@H](c2ccc(O)cc2)C(=O)N[C@H]([C@H](C)O)C(=O)N[C@H](Cc2ccccc2)C(=O)N[C@H](CCCN)C(=O)N[C@H](c2ccc(O[C@H]3O[C@@H](CO)[C@@H](O)[C@@H](O)[C@H]3O[C@@H]3O[C@H](CO)[C@H](O)[C@H](O)[C@@H]3O)cc2)C(=O)N[C@H]([C@H](C)O)C(=O)N[C@H](c2ccc(O)cc2)C(=O)NCC(=O)N[C@H](CC(C)C)C(=O)N[C@H](C)C(=O)N[C@H](c2ccc(O)c(Cl)c2)C(=O)O[C@@H]1C(N)=O,72.1% (inactive)
5,CCOC(=O)/C=C/c1cc2cc(-c3csc4ccccc34)ccc2[nH]1,32.1% (inactive)
6,COc1ccc(C2=C(c3cn(C)c4ccccc34)C(=O)OC2)cc1OC,7.26% (active)
7,CCNCCNc1cc(-c2ccc(Cl)cc2)c(C#N)c2nc3ccccc3n12,-60.4% (active)
8,COCCn1c(Nc2ccc(C(=O)NO)cc2)nc2ccccc21,11.9% (inactive)
9,O=C(CCc1nnc2sc(COc3ccccc3)nn12)c1nc2ncccc2[nH]1,117% (inactive)
10,COc1ccc2[nH]cc(C(c3cc(F)cc(F)c3)c3c[nH]c4ccc(OC)cc34)c2c1,131% (inactive)
11,O=C(NC[C@H](O)CN1CCc2ccccc2C1)c1cc(NC2COC2)ncn1,119% (inactive)
12,OCCOCCN(Cc1ccccn1)Cc1cc(I)cc(I)c1O,63.3% (inactive)
13,O=[N+]([O-])c1cccc2ccc(N/N=C/c3ccccc3O)nc12,40.7% (inactive) and 50.5% (inactive)
14,CCOC(=O)/C=C1/SC(=Nc2ccc(C#N)cc2)N(Cc2ccco2)C1=O,-26.6% (active)
15,COc1cccc(-c2nn(-c3ccccc3)cc2-c2ccnc(NCCNS(=O)(=O)c3cccc(F)c3)c2)c1,5.83% (active)
16,CN(C)c1ccc(C(=N)c2ccc(N(C)C)cc2)cc1,12.3% (inactive) and 6.84% (active)
17,COc1ccc(-c2cn[nH]c2-c2cc(OC)c(OC)c(OC)c2)cc1N,-17.8% (active) and -10.7% (active)
